# Target: Tyrosine-protein kinase Fer (Homo sapiens) (UniProt P16591)
# Conditions: at 0.1 µM
# 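Also: reported figures are averaged percent inhibition of FER.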
# Chain of Tyrosine-protein kinase Fer (Homo sapiens) (P16591 whole entry, looked up): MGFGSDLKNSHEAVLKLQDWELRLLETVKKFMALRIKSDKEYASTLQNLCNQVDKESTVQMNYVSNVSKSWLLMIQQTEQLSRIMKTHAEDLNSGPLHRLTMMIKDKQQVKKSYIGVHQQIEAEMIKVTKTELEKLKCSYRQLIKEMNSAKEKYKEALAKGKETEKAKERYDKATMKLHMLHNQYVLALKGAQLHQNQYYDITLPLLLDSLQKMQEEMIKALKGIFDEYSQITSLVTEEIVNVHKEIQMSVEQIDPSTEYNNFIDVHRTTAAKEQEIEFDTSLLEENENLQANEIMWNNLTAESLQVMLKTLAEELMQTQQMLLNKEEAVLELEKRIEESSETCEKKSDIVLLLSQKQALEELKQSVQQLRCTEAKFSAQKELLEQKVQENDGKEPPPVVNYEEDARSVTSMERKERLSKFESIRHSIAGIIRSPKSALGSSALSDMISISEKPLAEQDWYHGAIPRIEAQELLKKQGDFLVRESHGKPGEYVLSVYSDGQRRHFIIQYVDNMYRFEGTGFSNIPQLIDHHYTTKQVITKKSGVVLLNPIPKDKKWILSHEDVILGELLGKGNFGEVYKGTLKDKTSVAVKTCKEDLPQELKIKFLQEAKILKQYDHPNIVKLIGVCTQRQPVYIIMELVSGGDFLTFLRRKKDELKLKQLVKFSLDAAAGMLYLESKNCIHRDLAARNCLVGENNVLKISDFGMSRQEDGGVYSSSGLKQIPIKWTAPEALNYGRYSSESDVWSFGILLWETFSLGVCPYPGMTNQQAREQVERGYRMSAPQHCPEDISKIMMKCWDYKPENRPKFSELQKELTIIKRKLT
row,Compound,inhibition
1,C[C@@H](Oc1cc(-n2cnc3ccc(OCC4CCN(C)CC4)cc32)sc1C(N)=O)c1ccccc1C(F)(F)F,-2.09%
2,Cc1cc(O)cc(C)c1/C=C/c1cncc(C(=O)N(C)C)c1,3.43%
3,c1ccc(Nc2ncc(-c3ccccc3)o2)cc1,3.09%
4,COc1ccc(-c2nn3ncccc3c2-c2ccnc(Nc3cccc(C(F)(F)F)c3)n2)cc1,0.8%
5,Cc1ccc(NC(=O)CC2CC2)cc1-c1ccc(C(=O)NCC2CC2)cc1,4.27%
6,COC(=O)c1ccc2c(c1)C(=Cc1cc(Br)c(O)c(Br)c1)C(=O)N2,-1.52%
7,Cc1ccc2c(-c3ccnc(Nc4ccc5c(c4)OCCO5)n3)c(-c3ccc(C(F)(F)F)cc3)nn2n1,0.5%
8,COc1cc(/C=N/Nc2ncnc3c2cnn3C(C)C)ccc1O,2.02%
9,Nc1ccc(C#Cc2cncnc2Nc2ccc(OCc3cccc(F)c3)c(Cl)c2)cc1,2.93%
10,ON=C1CCc2cc(-c3nc(C4CCNCC4)[nH]c3-c3ccncc3)ccc21,-0.49%
11,COc1cccc(-n2ncc3c(N/N=C/c4ccc(C)cc4)ncnc32)c1,8.13%
12,CCS(=O)(=O)c1ccc(OC)c(Nc2ncc(-c3cccc(OC)c3)o2)c1,-0.2%
13,CC(C)c1ccc2c(c1)NC(=O)/C2=N/Nc1ccc(S(N)(=O)=O)cc1,0.16%
14,Cc1cc(Cl)cc2c1NC(=O)C2=NNc1ccc(S(N)(=O)=O)cc1,2.65%
15,CC(C)c1ccc(Nc2nccc(-c3cnn4ncccc34)n2)cc1,5.74%
16,N#Cc1cccc(Nc2nccc(-c3cnn4ncccc34)n2)c1,9.92%
17,Oc1cccc(-c2nc(-c3ccccc3)[nH]c2-c2ccncc2)c1,3.43%

row,Compound,inhibition
1,CN1CCN(C(=O)c2ccc(NC(=O)Nc3ccc(N(C)c4ccnc(Nc5ccc(CS(C)(=O)=O)cc5)n4)cc3)cc2)CC1,16.2%
2,COC(=O)Nc1nc2cc(Oc3ccc(NC(=O)Nc4cccc(Br)c4)cc3)ccc2[nH]1,2.5%
3,COc1cccc(-n2ncc3c(N/N=C/c4ccc(S(C)(=O)=O)cc4)ncnc32)c1,1.13%
4,NS(=O)(=O)c1ccc(NC=C2C(=O)Nc3ccc4ncsc4c32)cc1,5.32%
5,CS(=O)(=O)CCNCc1nc(-c2ccc3ncnc(Nc4ccc(OCc5cccc(C(F)(F)F)c5)cc4)c3c2)cs1,3.78%
6,C[C@@H](Oc1cc(-n2cnc3ccc(OC[C@@H](O)CO)cc32)sc1C(N)=O)c1ccccc1Cl,-1.75%
7,NS(=O)(=O)c1ccc(-c2cc3ccncc3cc2OCc2ccccc2)cc1,5.47%
8,NS(=O)(=O)c1ccc(Nc2cc(-c3cccc(O)c3)n[nH]2)cc1,2.71%
9,Cc1ccc(Nc2ccnc(Nc3cccc(C(N)=O)c3)n2)cc1O,4.75%
10,COc1cccc(-n2nc(C)c3c(N/N=C(\C)c4ccncc4)ncnc32)c1,1.02%
11,CCn1c(-c2nonc2N)nc2ccc(F)cc21,3.01%
12,COc1cc2ncn(-c3cc(OCc4ccccc4S(C)(=O)=O)c(C#N)s3)c2cc1OC,6.67%
13,COc1cc2ncnc(Nc3ccc(C)c(O)c3)c2cc1OC,4.24%
14,NS(=O)(=O)c1cccc(-c2cc3ccncc3cc2OCc2ccccc2)c1,3.7%
15,COC(=O)c1cncc(/C=C/c2c(C)cc(O)cc2C)c1,2.19%
16,COc1cc(Nc2nccc(-c3cnn4ncccc34)n2)cc(OC)c1,11.1%

# — ChEMBL document CHEMBL1961873, “Compounds: GSK PKIS; Assays: Nanosyn kinase panel” (2012)
